Test results taken from PubChem BioAssay AID504332 (National Center for Advancing Translational Sciences (NCATS), 2011).
Screen size: about 350,000 compounds; about 31,000 (8.9%) were called active. Roughly 15% stayed inconclusive and do not appear here. Calls come from the whole dose curve; as a rule, active = well fitted inhibition curve with a large enough effect; inconclusive = small, poorly fitted or top-dose-only effect; inactive = no such curve, though single readings can be large or run the other way. Shown is part of a subset that was picked to be rich in actives. A call without a number means that no potency is given here.

The compounds below were run against Histone-lysine N-methyltransferase EHMT2 (Homo sapiens) (UniProt Q96KQ7) (assay: qHTS Assay for Inhibitors of Histone Lysine Methyltransferase G9a). Details: G9a H3K9 monomethylation, AlphaScreen, 2 h; series mostly up to 59 µM.
Histone-lysine N-methyltransferase EHMT2 (Homo sapiens), sequence (Q96KQ7 913-1193 limits assumed): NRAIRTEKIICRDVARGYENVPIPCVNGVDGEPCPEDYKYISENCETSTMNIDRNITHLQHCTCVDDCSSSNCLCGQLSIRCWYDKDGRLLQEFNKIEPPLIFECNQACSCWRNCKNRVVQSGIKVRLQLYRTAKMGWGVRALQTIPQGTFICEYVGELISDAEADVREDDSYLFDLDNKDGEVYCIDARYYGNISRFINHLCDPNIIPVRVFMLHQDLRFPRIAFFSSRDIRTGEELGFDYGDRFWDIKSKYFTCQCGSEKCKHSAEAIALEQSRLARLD
How it was run: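 AlphaScreen read-out: biotin-H3K9 peptide (500 nM) methylation by 20 nM enzyme with 20 uM SAM, 2 h at room temperature after 15 min compound preincubation; anti-monomethyl H3K9 antibody plus donor/acceptor beads, 10 min dark.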
Note: nearly all actives have a fitted effect of over 75% in size.
Potency is the fitted concentration of half-maximal effect.

Structure (SMILES) | activity, negative = inhibition | Potency
CC(=O)N1c2ccccc2CC1C(=O)N1CCN(c2ccc(F)cc2)CC1 (stereo unspecified) | – | inactive
NC(=O)C1CCN(C(=O)c2cn(-c3ccccc3)nc2-c2cccnc2)CC1 | – | inactive
COc1ccc2c(c1)c(C(=O)N/N=C/c1cccs1)c(C)n2C | – | inactive
Cn1c(=O)c2c(nc(NCCc3ccccc3)n2Cc2ccccc2Br)n(C)c1=O | – | inactive
CCOCCCNC(=S)Nc1ccc2nc(N3CCN(CC)CC3)cc(C)c2c1 | – | 31.6 µM (active)
O=S(=O)(NCCc1nnc2ccc(SCc3ccc(Cl)cc3Cl)nn12)c1ccccc1 | – | inactive
COC(=O)[C@H](C)[C@H]1C[C@]1(C)[C@H](NC(=O)OCc1ccccc1)c1ccccc1 | – | inactive
O=C(NC1CCCCC1)c1ccc2c(c1)N(Cc1ccc(Cl)cc1)C(=O)c1ccccc1S2=O (stereo unspecified) | – | inactive
CCSc1ncc(Cl)c(C(=O)Nc2c(C(=O)c3ccccc3)oc3ccccc23)n1 | – | inactive
Cc1c(C(=O)NCC(c2ccco2)N2CCCC2)oc2ccc(Cl)cc12 (stereo unspecified) | – | inactive
O=C(COC(=O)c1ccccc1)Nc1cccc(S(=O)(=O)N2CCOCC2)c1 | – | inactive
CCCc1[nH]nc2c1C(c1ccc(Br)s1)C(C#N)=C(N)O2 (stereo unspecified) | – | 50.1 µM (active)
S=C(NNC(=S)NC1CC2C=CC1C2)NC1CC2C=CC1C2 (stereo unspecified) | – | 2 µM (active)
Cc1cccc(NC(=O)CSc2ncc(-c3ccccc3)[nH]2)c1C | – | inactive
CC(Cc1ccccc1)C(=O)N(C)Cc1ccccc1 (stereo unspecified) | – | inactive
COc1cc(Cl)c(C)cc1Nc1nnc(-n2nc(C)cc2C)c2ccccc12 | – | inactive
CCOC(=O)C1CCN(Cc2ccc(-c3ccccc3)cc2)CC1 | – | 28.2 µM (active)
CCOC(=O)CN1C(C(=O)c2ccccc2)=C(OC(=O)C(C)(C)C)c2ccccc2S1(=O)=O | – | inactive
COC(=O)c1ccc2c(C(C)(C)O)c(C(C)(C)O)[nH]c2c1 | – | inactive
CCOCCCNC(=O)c1cn(CC)c2ccc(S(=O)(=O)N3CCc4ccccc4C3)cc2c1=O | – | inactive
NC(=NC(=O)c1ccccc1)N1CCOCC1 | – | inactive
CCCc1ccc(OCCNC(=O)c2ccco2)cc1 | – | inactive
CC(=O)c1c(C)[nH]c(C(=O)COc2ccc3c(C)cc(=O)oc3c2)c1C | -2.97% [at 12.7 µM] (inactive) | –
Cc1ccc(Cn2c(=O)n(CCCC(=O)NCc3ccccc3Cl)c(=O)c3ccccc32)cc1 | – | inactive

Structure (SMILES) | activity, negative = inhibition | Potency
O=C(c1ccc(F)cc1)N1CCCC(C(=O)N2CCCCC2)C1 (stereo unspecified) | – | inactive
NC(N)=N/N=C/c1ccc(OCc2ccc(Cl)cc2Cl)cc1 | – | 50.1 µM (active)
CN(CC1CCCN(CCc2cccc(C(F)(F)F)c2)C1)C(=O)c1ccc2nc[nH]c2c1 (stereo unspecified) | – | inactive
O=C(OCC(=O)N1CCN(C(=O)c2ccco2)CC1)c1ccc(Cl)c(Cl)c1 | 16.1% [at 12.7 µM] (inactive) | –
COc1ccc(Br)cc1C1CC(=O)Nc2c1c(C)nn2-c1nc(C)cc(C)n1 (stereo unspecified) | – | inactive
Cc1cc(S(=O)(=O)NC2CCCC2)ccc1-n1cnnn1 | – | inactive
COc1cc(/C=N/Nc2nn3cnnc3c3ccccc23)cc(OC)c1OC | – | inactive
COc1cccc(/C=N/Nc2ccc(Cl)nn2)c1 | -1.09% [at 102 µM] (inactive) | –
O=C(NNC(=O)c1cccc(S(=O)(=O)Nc2ccc(Cl)cc2)c1)c1ccc(=O)[nH]c1 | 17.2% [at 12.7 µM] (inactive) | –
CCCN(CCC)CCNC(=O)c1ccc2c(c1)NC(=O)C(CS(=O)(=O)Cc1cccc(Br)c1)N2 (stereo unspecified) | – | 25.1 µM (active)
CCCCOC(=O)c1ccc(N2C(=O)CC(N3CCN(C/C=C/c4ccccc4)CC3)C2=O)cc1 (stereo unspecified) | -21.3% [at 102 µM] (inactive) | –
CCc1ccc(CNC(=O)c2cc3c(=O)n(CC)c4ccccc4c3s2)cc1 | – | inactive
CCOC(=O)C(Sc1ncc(C#N)c(N)n1)C(C)C (stereo unspecified) | – | 39.8 µM (active)
O=C(NCc1ccc2c(c1)OCO2)c1ccc(Cl)s1 | – | inactive
O=c1c2cc(-c3ccccc3)sc2nc2n1N=C(c1cccs1)CS2 | – | 11.2 µM (active)
O=C(c1cccc([N+](=O)[O-])c1)N1CCN(C(=O)c2ccco2)CC1 | – | inactive
COc1cc(NC(=O)c2noc3c2CSc2ccccc2-3)cc(OC)c1OC | – | 1.78 µM (active)
O=S(=O)(c1ccc(Br)cc1)c1nnn2c1nc(NC1CCCCCC1)c1sccc12 | – | inactive
CCc1noc(C)c1C(=O)NNC(=O)c1ccc(F)cc1 | – | inactive
COc1ccccc1NC(=O)C1=C(C)NC2=C(C(=O)CCC2)C1c1ccc(C)o1 (stereo unspecified) | – | 50.1 µM (active)
O=C(N/N=C\c1cccnc1)c1cc(-c2ccccc2)nc2c(Cl)cccc12 | – | inactive
Cc1[nH]c2ccccc2c1/C=C(/C#N)C(=O)NC(C)C | 6.08% [at 102 µM] (inactive) | –
O=C(NCCCN1CCCCCC1)c1ccc(N2CCCC2=O)cc1 | – | 22.4 µM (active)
O=C(CNCc1ccco1)Nc1cc(S(=O)(=O)N2CCOCC2)ccc1N1CCCC1 | – | 50.1 µM (active)

Structure (SMILES) | activity, negative = inhibition | Potency
COc1ccccc1OCC(=O)OCc1cc(-c2ccco2)on1 | 3.66% [at 12.7 µM] (inactive) | –
COc1ccc(N2CC(C(=O)N[C@@H](C)C(=O)N3CCCCC3)CC2=O)cc1 (stereo partly specified) | – | inactive
COc1cc2c(cc1OC)[C@@H](Cc1cc(OC)c(OC)c(OC)c1)[N+](C)(CCCOC(=O)CC/C=C/CCC(=O)OCCC[N+]1(C)CCc3cc(OC)c(OC)cc3[C@H]1Cc1cc(OC)c(OC)c(OC)c1)CC2 (stereo partly specified) | 6.96% [at 12.7 µM] (inactive) | –
CCOC(=O)c1cccc(NC(=O)CCc2nnc3ccc(N4CCOCC4)nn23)c1 | – | inactive
CCN(CC)S(=O)(=O)c1ccc(C(=O)N=c2sc3cccc(OC)c3n2C)cc1 | – | inactive
O=C(c1ccco1)n1nc(-c2ccc(Cl)cc2)nc1NCc1ccccc1 | – | inactive
Cc1ccn2c(=O)nc(SCC(=O)NCc3ccc(F)cc3)nc2c1 | – | inactive
O=C(CSc1nc(-c2ccco2)cc(C(F)(F)F)n1)N1CCc2ccccc2C1 | – | 12.6 µM (active)
CCS(=O)(=O)N1CCc2cc(C(=O)N3CCN(c4ccccc4OC)CC3)ccc21 | – | inactive
Cc1cc(C)cc(NC(=O)CSc2nc3nccnc3c(=O)n2CCc2c[nH]c3ccccc23)c1 | – | inactive
CC(=O)Nc1ccc(NC(=O)CSc2nnc3c4cc(Br)ccc4n(C)c3n2)cc1 | – | inactive
CCCOc1ccc(C2c3c(-c4ccccc4O)n[nH]c3C(=O)N2Cc2cccnc2)cc1 (stereo unspecified) | – | inactive
O=C(O)c1ccccc1-c1ccccc1C(=O)Nc1cccc2ccccc12 | – | inactive
CSc1ccccc1NC(=O)c1cnc2sc(C)cn2c1=O | – | inactive
CC(NC(=O)C1CCCN(S(=O)(=O)c2ccc(-n3cnnn3)cc2)C1)c1ccc(F)cc1 (stereo unspecified) | – | inactive
Cc1cccc(C)c1-n1ncc(C(=O)NCCCN2CCCCC2)c1C1CCN(C(=O)OC(C)(C)C)CC1 | – | inactive
CSc1ccc(CCNC(=O)c2cnn(-c3ccccc3)c2-n2cccc2)cc1 | – | inactive
Cn1c(C(=O)NCCCN2CCN(c3cccc(Cl)c3)CC2)cc2c(=O)n(C)c3ccccc3c21 | – | 7.94 µM (active)
CC(NC(=O)Nc1ccc2c(c1)OCO2)c1ccncc1 (stereo unspecified) | – | 50.1 µM (active)
CC(C)C(c1nnnn1C1CCCCC1)N1CCN(C(=O)c2ccco2)CC1 (stereo unspecified) | 8.41% [at 102 µM] (inactive) | –
O=C(CCCN1C(=O)/C(=C/c2cccs2)SC1=S)Nc1ccc(O)cc1 | – | inactive
Cc1ccc(OCC(O)CN2CCN(CC(O)COc3ccc(C)cc3Cl)CC2)c(Cl)c1 (stereo unspecified) | – | inactive
CCc1ccccc1N1C(=O)C2C3CC(=O)C(c4ccccc43)C2C1=O (stereo unspecified) | 19.2% [at 102 µM] (inactive) | –
Cc1cccc(C)c1OCCN1CCOCC1 | – | 11.2 µM (active)

Structure (SMILES) | activity, negative = inhibition | Potency
COc1cc(C(=O)N/C(=C\c2cn(C)c3ccccc23)C(=O)N2CCOCC2)cc(OC)c1OC | – | inactive
Cc1ccc(C)c(N2CCN(C(=O)CCc3c(C)nc4c(c3C)c(=O)n(C)c(=O)n4C)CC2)c1 | – | inactive
CCC(CC)C(=O)N1CCN(c2cccc(C)c2C)CC1 | – | inactive
CCCC1CCC(=NNC(=S)NCCc2ccccc2)CC1 (stereo unspecified) | – | 14.1 µM (active)
O=C(NC1CCCCCC1)c1cccnc1Sc1ccc(Cl)cc1 | – | inactive
CCOc1ccccc1CNC(=O)c1ccc2c(c1)nc1n2CCC(C)C1 (stereo unspecified) | – | inactive
Fc1ccccc1/C=C1\CCCC2=C1Nc1ncnn1C2c1ccccc1F (stereo unspecified) | – | 35.5 µM (active)
CC(=O)c1ccc(OCCCC(=O)Nc2ccc(C)c(S(=O)(=O)N3CCOCC3)c2)cc1 | – | 50.1 µM (active)
COc1ccc(-c2onc(C)c2C)cc1S(=O)(=O)NCC1CCN(Cc2cccc(F)c2)CC1 | – | inactive
CCOc1ccc(/C=N/NC(=O)CSc2ccccn2)cc1O | – | inactive
Cc1c(NS(=O)(=O)c2ccc(Cl)cc2)c(=O)n(-c2ccccc2)n1C | – | inactive
Cc1ccc(C2=CSC3=NS(=O)(=O)CCN23)cc1C | – | inactive
Cc1ccc(Nc2nc(N3CCOCC3)nc(N3CCOCC3)n2)cc1Cl | – | inactive
O=C(NCCC1=CCCCC1)c1ccc2c(c1)N(Cc1ccccc1F)C(=O)c1ccccc1S2(=O)=O | – | inactive
CC(OC(=O)CCCc1c[nH]c2ccccc12)C(=O)Nc1ccc(S(N)(=O)=O)cc1 (stereo unspecified) | 14.8% [at 0.501 µM] (inactive) | –
O=C(CSc1nc2c(c(=O)[nH]1)CN(Cc1ccc3c(c1)OCO3)CC2)Nc1cc(F)ccc1F | – | inactive
O=c1c(=O)n(Cc2c(F)cccc2Cl)ccn1Cc1ccccc1 | – | inactive
COc1ccc(/C=N/Nc2cc(N3CCOCC3)nc(C)n2)c(OC)c1 | -10.8% [at 102 µM] (inactive) | –
CC(=O)Nc1ccc(NC(=O)CSc2nnc(COc3ccccc3C)n2CC2CCCO2)cc1 (stereo unspecified) | 7.69% [at 102 µM] (inactive) | –
COC(=O)[C@]1(C)CCC[C@@]2(C)C3CC[C@]4(OC(C)=O)C[C@@]3(CCC21)CC4=NO (stereo partly specified) | 3.11% [at 0.501 µM] (inactive) | –
C=CCOC(=O)C1=C(C)NC(C)=C(C(=O)OCC=C)C1c1cccs1 | – | inactive
COc1ccc2c(-c3ccccc3)cc(SCC(=O)N(C)C3CCS(=O)(=O)C3)nc2c1 (stereo unspecified) | – | inactive
CCN(CCCNC(=O)c1cc2c(=O)n(CC)c3ccccc3c2s1)Cc1ccccc1 | – | inactive
Cc1nc2ccc(S(=O)(=O)N(CC(=O)Nc3ccc(F)cc3)Cc3ccccc3)cc2s1 | – | inactive
